# Laboratory results: PubChem BioAssay (NCATS)
# Several values for one entry are separate records, joined by “and”; a condition that tells them apart may be missing. Equal entries are not always repeated. Values without a mark were called inactive. Inconclusive results are not listed. A call without a number means that no potency is given here. Activity calls are given as the source filed them. Unless noted, the call rests on the fitted dose curve; in most records, active means well fitted curve in the direction sought with a large enough effect; inconclusive means small, poorly fitted or top-dose-only effect, or another doubt; inactive means no such curve, though single readings can be large; an effect the other way counts as inactive or inconclusive.
# Columns and labels:
# [1] = qHTS assay for small molecule agonists of the antioxidant response element (ARE) signaling pathway (AID 651741; active means well fitted activation curve with a large enough effect in the signal ratio; the % refers to the signal ratio; further: potency means the concentration at half of the fitted maximal effect)
# Outline: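 Seeding 2,000 ARE-bla HepG2 cells per well preceded a 5 h incubation at 37 C/5% CO2 and a 16 h compound exposure at 37 C. Beta-lactamase reporter activity was then quantified by fluorescence after 2 h with LiveBLAzer B/G FRET substrate.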
# [2] = qHTS assay for small molecule activators of the p53 signaling pathway (AID 651743; active means well fitted activation curve with a large enough effect in the signal ratio, not every such curve was filed as active; the % refers to the signal ratio; further: series mostly up to about 92 µM); settings: HCT-116 p53RE-bla, beta-lactamase FRET ratio, 16 h; activation: hits give high values
# Outline: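 Screen for p53 pathway agonists uses stably transfected p53RE-bla HCT-116 cells, 4,000 per well, treated 16 h at 37 C with compounds in DMSO.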
# [3] = qHTS assay for small molecule disruptors of the mitochondrial membrane potential - 1 hr assay (AID 651754; calls by dose curve; further: nearly all actives have a fitted effect of over 35% in size; further: potency means the concentration at half of the fitted maximal effect)
# Outline: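 HepG2 cells, attached overnight at 37C, were exposed to compound or DMSO vehicle for 1 hr at 37C, 5% CO2, then stained with Mito-MPS dye for 30 min. Red aggregate versus green monomer fluorescence reports membrane potential.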
# [4] = qHTS assay for small molecule disruptors of the mitochondrial membrane potential - 5 hr assay (AID 651755; calls by dose curve; further: nearly all actives have a fitted effect of over 40% in size; further: potency means the concentration at half of the fitted maximal effect)
# Outline: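 HepG2, 2,000 cells/well, overnight attach; cpd or DMSO 5 hr, 37C/5% CO2; Mito-MPS 30 min 37C; fluor 490/535 + 540/590 nm.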
# [5] = target: Tumor necrosis factor (Homo sapiens) (UniProt P01375); assay: qHTS assay to identify small molecules that stimulate Tumor Necrosis Factor-alpha (TNF-alpha) secretion (AID 651757; active means well fitted curve in the direction sought with a large enough effect in the signal ratio; the % refers to the signal ratio)
# Outline: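 THP-1 cells were exposed to compounds for 17 hrs at 37 C, after which secreted TNF-alpha was measured by homogeneous HTRF (TR-FRET) using cryptate- and XL665-labeled anti-TNF-alpha antibodies, read after 3 hr at room temperature.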
# [6] = qHTS assay to identify small molecules that stimulate interleukin-8 (IL-8) secretion (AID 651758; active means well fitted activation curve with a large enough effect in the signal ratio; the % refers to the signal ratio; further: potency means the concentration at half of the fitted maximal effect)
# Outline: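 Secreted IL-8 measured by TR-FRET sandwich (cryptate and XL665 antibodies) from THP-1 cells exposed to compound overnight (16 hrs, 37 C).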
# [7] = qHTS assay for environmental chemicals that activate the Aryl hydrocarbon Receptor (AhR) signaling pathway (AID 651777); settings: 1A2-DRE human hepatoma cells, luciferase, 24 h; activation: hits give high values; further: nearly all actives have a fitted effect of over 15% in size; further: potency means the concentration at half of the fitted maximal effect
# Outline: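 AhR activation is scored as a rise in luciferase from a stable DRE–CYP1A2 promoter construct in human hepatoma cells. Treatment lasts 24 hr at 37 C; detection uses One-Glo after 30 min at room temperature.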
# [8] = target: Peroxisome proliferator-activated receptor alpha (Homo sapiens) (UniProt Q07869); assay: qHTS assay for small molecule agonists of the peroxisome proliferator-activated receptor alpha (PPARalpha) signaling pathway (AID 651778); settings: PathHunter PPARalpha complementation, chemiluminescence, 6 h; hits give high values
# Outline: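 Chemiluminescence from complemented enzyme reported PPARalpha activation in cells after 6 hr of compound treatment at 37 C. The detection reagent was incubated for 60 min at room temperature, and compounds were scored as agonists.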
# [9] = target: Nuclear receptor ROR-gamma (Homo sapiens) (UniProt P51449); assay: qHTS assay for small molecule antagonists of the retinoid-related orphan receptor gamma (ROR-gamma) signaling pathway (AID 651802); further: series mostly up to about 92 µM; nearly all actives have a fitted effect of over 60% in size
# Outline: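 CHO cells carrying TET-inducible ROR-gamma and an ROR response element–luciferase reporter were exposed to compound, then induced with doxycycline. After 16hr at 37C, luminescence was read; lower signal indicates antagonism.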
# [10] = qHTS assay for small molecule agonists of the antioxidant response element (ARE) signaling pathway measured by Nrf2-dependant transcriptional activity (AID 720636; active means well fitted curve in the direction sought with a large enough effect in the repeat runs; an effect the other way counts as inactive or inconclusive;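 further: HepG2 cells with an ARE-driven luciferase reporter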)
# Outline: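 First, ARE-luc HepG2 cells attached for 6 hr at 37 C in 1% dialyzed FBS medium. Next, compound or DMSO was added and incubated 16 hr. Finally, ONE-Glo reagent was added and luminescence measured after 30 min.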
# [11] = qHTS assay for small molecule antagonists of the retinoid-related orphan receptor gamma (ROR-gamma) signaling pathway - cell viability counter screen (AID 720652; active means well fitted curve in the direction sought with a large enough effect in the repeat runs; an effect the other way counts as inactive or inconclusive;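 further: series mostly up to about 92 µM; compound exposure lasted 16 hr before ATP read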)
# Outline: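 Counter screen in CHO cells carrying TET-inducible ROR-gamma and an ROR response element-luciferase reporter; cells plated 5 hr, compound pinned, doxycycline added, then 16 hr at 37 C. Viability read as intracellular ATP by CellTiter-Glo luminescence.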
# [12] = qHTS assay for small molecule agonists of the antioxidant response element (ARE) signaling pathway measured by Nrf2-dependant transcriptional activity - cell viability counter screen (AID 720653; active means well fitted curve in the direction sought with a large enough effect in the repeat runs; an effect the other way counts as inactive or inconclusive); settings: ARE-bla HepG2 viability, CellTiter-Glo ATP luminescence, 16 h; hits give low values
# Outline: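 Cytotoxicity counter screen: intracellular ATP quantified by CellTiter-Glo luminescence in the same ARE-bla HepG2 plates, after 16 h compound exposure and a 2 h beta-lactamase substrate step.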
# [13] = target: Glucagon-like peptide 1 receptor (Homo sapiens) (UniProt P43220); assay: qHTS of GLP-1 Receptor Agonists: LOPAC Validation (AID 624148);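 further: luminescence from a luciferase reporter switched on by cAMP; higher luminescence signal means agonism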
# Outline: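 Agonism scored as increased luciferase luminescence driven by cAMP in HEK293 clones carrying GLP-1R. Cells settled 12 hours, received compound for 4-6 hr at 37 deg C, 5% CO2, and were read after 12 min detection reagent at RT.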
# [14] = qHTS of Nrf2 Activators: LOPAC Validation (AID 624149)
# Outline: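 AREc32 cells carrying an ARE-driven firefly luciferase were grown overnight in OPTI-MEM with 5% FBS, then exposed to compounds for 24 hr at 37 deg C. Luciferase signal was read after 30 min with Steady-Glo at RT.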
# [15] = HTS Assay for Allosteric Antagonists of the Human D2 Dopamine Receptor: Hit Validation in HTRF (AID 624455);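 further: stable D1 dopamine receptor cell line scored for blocking the D1 response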
# Outline: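 Hits were examined in an HTRF assay using cells stably expressing the D1 dopamine receptor, scoring inhibition of the D1-mediated response. The preceding primary screen tracked calcium flux after an EC80 dopamine addition in force-coupled, inducible Hek293 Trex D2 cells.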
# [16] = qHTS for compounds that reverse cellular toxicity of Amyloid beta (A-beta) peptide in yeast: LOPAC Validation Assay (AID 720559)
# Outline: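 Yeast expressing toxic A-beta grown with pinned compounds at 30 C for 48 hr. Growth measured as absorbance at 600 nm; data normalized to DMSO and to an equimolar FeCl3/clioquinol mixture as positive control.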
# [17] = qHTS for Activators of Parkin Expression: LOPAC Validation Assay (NLuc Reporter) (AID 720572)
# Outline: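 Parkin promoter-driven FLuc/NLuc neuronal reporter cells; 24 h plating, 7-pt dose response, 24 h at 37 C/5% CO2; FLuc then NanoLuc reagent, 10 min each, luminescence; DMSO/positive control normalized.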
# Sequence of Peroxisome proliferator-activated receptor alpha (Homo sapiens) (Q07869 whole entry, looked up): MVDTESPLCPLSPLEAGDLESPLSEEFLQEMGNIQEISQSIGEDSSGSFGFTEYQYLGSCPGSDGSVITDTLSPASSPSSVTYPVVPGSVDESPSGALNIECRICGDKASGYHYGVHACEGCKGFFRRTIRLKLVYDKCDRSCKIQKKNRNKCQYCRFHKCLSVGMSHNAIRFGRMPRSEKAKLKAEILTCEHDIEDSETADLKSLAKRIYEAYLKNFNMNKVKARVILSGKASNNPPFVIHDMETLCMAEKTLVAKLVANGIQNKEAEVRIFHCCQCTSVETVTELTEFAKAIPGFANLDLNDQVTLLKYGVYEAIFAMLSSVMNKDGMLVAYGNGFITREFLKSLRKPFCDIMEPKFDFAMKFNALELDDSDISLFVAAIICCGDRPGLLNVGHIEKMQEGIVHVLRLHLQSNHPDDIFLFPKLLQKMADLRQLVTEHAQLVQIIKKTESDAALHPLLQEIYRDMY
# Sequence of Tumor necrosis factor (Homo sapiens) (P01375 whole entry, looked up): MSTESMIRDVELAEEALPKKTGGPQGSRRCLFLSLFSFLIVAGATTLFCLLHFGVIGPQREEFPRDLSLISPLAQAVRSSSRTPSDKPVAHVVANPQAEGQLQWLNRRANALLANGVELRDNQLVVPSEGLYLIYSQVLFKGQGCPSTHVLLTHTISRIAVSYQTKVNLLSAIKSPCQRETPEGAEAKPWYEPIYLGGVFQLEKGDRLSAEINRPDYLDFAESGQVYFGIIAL
# Sequence of Nuclear receptor ROR-gamma (Homo sapiens) (P51449 whole entry, looked up): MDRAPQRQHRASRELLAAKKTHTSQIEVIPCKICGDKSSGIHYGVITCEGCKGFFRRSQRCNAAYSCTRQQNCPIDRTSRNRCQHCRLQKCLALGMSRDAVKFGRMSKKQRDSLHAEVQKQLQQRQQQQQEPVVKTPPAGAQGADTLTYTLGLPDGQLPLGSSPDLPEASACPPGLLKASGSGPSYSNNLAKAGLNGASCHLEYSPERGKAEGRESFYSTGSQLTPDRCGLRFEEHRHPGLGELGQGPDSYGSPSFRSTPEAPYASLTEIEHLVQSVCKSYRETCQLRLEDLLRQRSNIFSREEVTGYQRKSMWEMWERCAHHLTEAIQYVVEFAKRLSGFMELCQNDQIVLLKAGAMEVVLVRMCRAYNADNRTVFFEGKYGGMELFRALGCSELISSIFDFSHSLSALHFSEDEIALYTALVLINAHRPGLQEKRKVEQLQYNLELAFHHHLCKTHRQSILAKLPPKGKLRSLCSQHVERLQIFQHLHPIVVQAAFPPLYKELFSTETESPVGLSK
# Sequence of Glucagon-like peptide 1 receptor (Homo sapiens) (P43220 whole entry, looked up): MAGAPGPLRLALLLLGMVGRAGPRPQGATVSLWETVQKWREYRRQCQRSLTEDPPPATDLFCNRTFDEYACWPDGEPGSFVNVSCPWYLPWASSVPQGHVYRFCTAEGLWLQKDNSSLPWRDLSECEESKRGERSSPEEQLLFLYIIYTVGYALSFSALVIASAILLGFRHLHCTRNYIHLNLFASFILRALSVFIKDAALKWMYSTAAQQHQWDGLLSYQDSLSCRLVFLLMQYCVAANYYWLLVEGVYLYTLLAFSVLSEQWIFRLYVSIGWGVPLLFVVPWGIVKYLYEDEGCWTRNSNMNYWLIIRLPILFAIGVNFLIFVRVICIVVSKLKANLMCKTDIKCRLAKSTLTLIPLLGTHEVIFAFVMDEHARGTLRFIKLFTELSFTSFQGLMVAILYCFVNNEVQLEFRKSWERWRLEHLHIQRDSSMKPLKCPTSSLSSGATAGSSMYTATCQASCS
SMILES,Potency [1],activation [2],Potency [3],Potency [4],Potency [5],Potency [6],activation [7],max response [8],Potency [9],Potency [10],outcome [11],max response [12],outcome [13],outcome [14],outcome [15],Potency [7],outcome [16],outcome [17]
OB(O)O,inactive,-0.565% and -2.3%,inactive,inactive,inactive,inactive,0.198% and -2.21%,-2.01% and 0.448%,inactive,inactive,inactive,-7.44% and 3.96%,,,,,,
Oc1cccc(O)c1O,5.96 µM (active),2.6%,,inactive,,75 µM (active),-0.8%,0.0177%,inactive,inactive,inactive,-24.8%,,,,,,
CC(C)CCC[C@@H](C)[C@H]1CC[C@H]2[C@@H]3CC=C4C[C@@H](O)CC[C@]4(C)[C@H]3CC[C@]12C,54.5 µM (active),-0.872%,,,,,-1.61%,-0.612%,,inactive,,-4.46%,,,,,,
Oc1ccc(/C=C/c2cc(O)cc(O)c2)cc1,19.3 µM (active) and 37.6 µM (active),5.17% and 7.3%,1.88 µM (active),5.31 µM (active),,,,-3.92% and -4.52%,inactive,,inactive,7.43% and -3.23%,inactive,inactive,inactive,25.1 µM (active),inactive,inactive
CC1=CCC2CC1C2(C)C (stereo not given),inactive,-1.57%,inactive,inactive,inactive,inactive,1.2%,-6.44%,inactive,inactive,inactive,-2.11%,,,,,,
Nc1ncnc2c1ncn2[C@H]1CC[C@@H](CO)O1,inactive,-6.3% and -2.15%,inactive,inactive,inactive,inactive,3.83% and -0.699%,-1.88% and -2.98%,inactive,inactive,inactive,-18.5% and 2.96%,,,,,,
NCCO/C=C/[C@H](N)C(=O)O,inactive,7.75%,,,,,1.28%,2.79%,,inactive,,6.58%,,,,,,
CC[C@H]1OC(=O)[C@H](C)[C@@H](O[C@H]2C[C@@](C)(OC)[C@@H](O)[C@H](C)O2)[C@H](C)[C@@H](O[C@@H]2O[C@H](C)C[C@H](N(C)C)[C@H]2O)[C@](C)(O)C[C@@H](C)CN(C)[C@H](C)[C@@H](O)[C@]1(C)O,inactive,-5.82%,inactive,inactive,inactive,,0.789%,-5.78%,inactive,inactive,inactive,-20.4%,,,,,,
C[C@H](CCC(=O)O)[C@H]1CC[C@H]2[C@@H]3CC[C@@H]4C[C@H](O)CC[C@]4(C)[C@H]3C[C@H](O)[C@]12C,66.8 µM (active),-2.17%,inactive,inactive,inactive,,-0.635%,-0.194%,,inactive,inactive,-10.6%,,,,,,
CO[C@@H]1[C@H](OC(=O)/C=C/C=C/C=C/C=C/C(=O)O)CC[C@]2(CO2)[C@H]1[C@@]1(C)O[C@@H]1CC=C(C)C,13.7 µM (active),-4.17%,,,,,1.85%,-0.833%,,,,8.65%,,,,,,
COC(=O)c1ccccc1O,inactive,0.469% and 1.6%,,,inactive,,0.888% and 1.53%,-2.75% and -2.44%,inactive,inactive,inactive,1.24% and 5.57%,,,,,,
Nc1nccs1,inactive,2.07%,,,inactive,,1.04%,-4.35%,inactive,inactive,,-16.1%,,,,,,
